The list is not random: actives were taken first. Their share in the collection is about 1.3%.
TRPML1 inh: inhibitors of human TRPML1 channel | TRPML1-inducible cells, Ca2+ dye fluorescence, FDSS; active compounds read low; inhibition of EC80 agonist-evoked calcium signal | activity change, negative = inhibition, % (no concentration beside the values) | actives 0.02% (n = 390,000) | AID 624415; in the data active means activity change below about -50%; inconclusive means between about -30% and that limit;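 further: stimulus is agonist 54-4 at its EC80 concentration; on the % scale 0 is the no-effect control and ±100 the full control effect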
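Tet-induced TRPML1-DL cells loaded with Ca8 no-wash calcium dye were read kinetically on FDSS. Compound addition was followed by EC80 agonist 54-4 (4 uM final); inhibition was read over 110 s.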
12-LOX inh: inhibitors of human 12S-lipoxygenase ALOX12. P18054. purified 12hLO, xylenol orange hydroperoxide absorbance. Potency, µM (doses to about 108 µM), inactives show at the highest dose activity change, negative = inhibition, actives largely listed as inhibitors. actives 1.1% (n = 580,000); further: potency means the concentration at half of the fitted maximal effect; on the % scale 0 is the no-effect control and ±100 the full control effect
Target sequence (P18054 whole entry, looked up): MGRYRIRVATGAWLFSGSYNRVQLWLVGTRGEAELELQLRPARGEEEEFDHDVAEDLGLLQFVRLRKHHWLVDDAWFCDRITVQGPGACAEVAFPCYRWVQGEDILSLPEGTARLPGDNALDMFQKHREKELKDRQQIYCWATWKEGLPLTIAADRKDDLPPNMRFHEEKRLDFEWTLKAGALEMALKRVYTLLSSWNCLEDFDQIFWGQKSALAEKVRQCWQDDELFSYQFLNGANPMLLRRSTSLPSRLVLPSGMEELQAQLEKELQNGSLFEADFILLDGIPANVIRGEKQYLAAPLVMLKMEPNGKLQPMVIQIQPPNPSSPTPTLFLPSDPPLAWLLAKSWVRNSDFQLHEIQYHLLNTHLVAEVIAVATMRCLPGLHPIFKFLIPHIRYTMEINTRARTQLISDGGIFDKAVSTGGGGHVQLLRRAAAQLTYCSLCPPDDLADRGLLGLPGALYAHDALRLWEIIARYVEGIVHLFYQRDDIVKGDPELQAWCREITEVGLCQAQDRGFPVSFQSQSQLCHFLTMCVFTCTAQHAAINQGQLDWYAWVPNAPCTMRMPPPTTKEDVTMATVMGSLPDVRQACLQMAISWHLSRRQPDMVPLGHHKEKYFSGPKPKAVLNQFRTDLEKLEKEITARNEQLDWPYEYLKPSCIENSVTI
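Hydroperoxide product was detected by ferrous iron/xylenol orange as the 573 to 405 nm absorbance ratio. Arachidonic acid at 40 uM (final) was turned over for 30 min at room temperature by 150 nM human 12hLO, pH 7.0 Hepes buffer, after 15 min compound preincubation.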
TRPML1 agonist: agonists of human TRPML1 channel | Q9GZU1 | TRPML1-expressing cells, Ca2+ dye fluorescence, FDSS | activation, % (no concentration beside the values) | actives 0.12% (n = 410,000) | AID 624414; in the data active means activation above about 50%; inconclusive means mostly about 30% to 49%; further: 0% is about no effect
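In this qHTS format, compounds were pin-transferred onto Ca8-dye-loaded TRPML1-DL cells induced with Tet overnight, and intracellular Ca2+ fluorescence was recorded kinetically for 110 s after a 10 s baseline. A subsequent 4uM final 54-4 (EC80) addition followed by a second 110 s read served as the antagonist phase.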
Vif-APOBEC3G blk: blocks the Vif interaction with human APOBEC3G; Q9HC16; HeLa A3G-eYFP + Vif (tagged APOBEC3G with the HIV-1 protein that degrades it), YFP fluorescence, overnight; Potency, µM (doses to about 46.1 µM), inactives show top-dose activity, negative = active, hits mostly inhibitors; actives 0.076% (n = 410,000); AID 602310; further: potency means the concentration at half of the fitted maximal effect; on the % scale 0 is the no-effect control and ±100 the full control effect; nearly all actives have a fitted effect of over 60% in size
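Read-out is eYFP fluorescence (Ex 488/Em 500-530) from Vif-expressing HeLa A3G-eYFP cells; more signal means A3G escaped Vif-mediated degradation. Cells plated overnight, compound pinned in, incubated overnight at 37 deg C.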
Vif-APOBEC3F blk: blocks the Vif interaction with APOBEC3F. HeLa A3F-eYFP + Vif (tagged APOBEC3F with the HIV-1 protein that degrades it), YFP fluorescence increase. Potency, µM (titrated, usually from 46.1 µM), without a hit: at the highest dose activity, negative = active. actives 0.2% (n = 390,000); further: potency means the concentration at half of the fitted maximal effect; % of control where 0% means no effect; nearly all actives have a fitted effect of over 65% in size
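HeLa cells stably expressing Vif plus C-terminally eYFP-tagged A3F were seeded, incubated overnight at 37 deg C, dosed with compound, incubated overnight again at 37 deg C. Yellow fluorescence (Ex 488/Em 500-530) reported blocked Vif-mediated A3F-eYFP degradation.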
GRP78 ERSR act: inducers of ER stress response in human glioma cells; U87-MG GRP78 promoter luciferase reporter, 16 h; Potency, µM, inactives show top-dose activation, actives largely listed as activators; actives 0.02% (n = 420,000); AID 602332; further: potency means the concentration at half of the fitted maximal effect; series mostly up to about 76 µM; % of control where 0% means no effect; nearly all actives have a fitted effect of over 35% in size
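Stably transfected U87-MG glioma cells carrying a GRP78-based luciferase sensor; 16 h compound incubation. Luminescence end-point read 10 min after Bright-Glo addition at room temperature.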
Numbers without * were called inactive; ? = inconclusive; nt = no result given; ! = repeats disagree; [ ] = dose if it differs, or a comment. Unless noted, the call rests on the fitted dose curve; in most records, active means well fitted curve in the direction sought with a large enough effect; inconclusive means small, poorly fitted or top-dose-only effect, or another doubt; inactive means no such curve, though single readings can be large; an effect the other way counts as inactive or inconclusive.

SMILES	TRPML1 inh	12-LOX inh	TRPML1 agonist	Vif-APOBEC3G blk	Vif-APOBEC3F blk	GRP78 ERSR act
COc1ccc(-c2cc(-c3cccc(O)c3)cn3cncc23)cc1	nt	16µM*	nt	nt	nt	nt
CCc1ccc2cc(-c3ccc(C)c(C)c3)cn2c1	nt	25µM*	nt	nt	nt	nt
CC(=O)c1ccc(NC(=S)NCCc2ccc(Cl)cc2)cc1	nt	50µM*	nt	nt	nt	nt
COc1cccc(C2CC(=O)Nc3c2c(C)nn3-c2nncc(-c3ccc(C)cc3)n2)c1OC (stereo not drawn)	nt	4%	nt	nt	nt	nt
CCOc1ccccc1NC(=O)c1cc(-c2ccccn2)nc2ccccc12	61	-7%	1	-7%	0%	1%
O=C(O)CN1C(=O)/C(=C\c2ccccc2OCc2ccccc2)SC1=S	9	?	0	-1%	-8%	1%
Cc1noc(C)c1C(=O)N1CCC2(CCCN(Cc3ccccc3)C2)CC1	nt	-2%[57.4 µM]	nt	nt	nt	-3%
O=S(=O)(NCc1ccccc1)c1ccc(Cl)cc1	53	4%	3	0%	-8%	-5%
Cc1ccc(CN(C)C(=O)c2cc(COc3cccc(C(F)(F)F)c3)on2)o1	29	40µM*	2	1%	-15%	-4%
O=c1oc2ccc(Cl)cc2cc1-c1csc(Nc2ccccc2)n1	nt	20µM*	nt	nt	nt	nt
O=C(N/N=C/c1ccc(Cl)cc1Cl)c1cccs1	nt	-21%	nt	nt	nt	nt
O=C(NCC(=O)N1CCN(c2ccccc2)CC1)c1ccc(Cl)cc1	-54*	7%	0	6%	-2%	2%
Cc1ccc(C(=O)CCC(=O)OCC(=O)Nc2ccccc2SCC#N)cc1	-8	-41%	3	-13%	13µM*	-1%
CCCC[N+](CCCC)(CCCC)CCCC	nt	11µM*	nt	nt	nt	nt
CCSc1oc(-c2ccc(F)cc2)nc1S(=O)(=O)c1ccc(F)cc1	nt	-8%	nt	nt	nt	nt
CCCc1noc(CSc2nnnn2-c2cc(C)ccc2OC)n1	nt	-22%	nt	nt	nt	nt
Cc1ccc(C(C)NC(=O)c2cccs2)cc1 (stereo not drawn)	9	10µM*	1	-7%	-17%	-3%
CCOC(=O)Cn1c(=O)c2c3c(sc2n(CCN2CCCC2)c1=O)CC(C)CC3 (stereo not drawn)	nt	-20%	nt	nt	nt	nt
COCC(=O)Nc1nc2ccccc2s1	-3	-24%	0	1%	2%	-3%
O=C(Nc1cc(S(=O)(=O)N2CCOCC2)ccc1N1CCCCC1)c1ccccc1	-17	417%	4	-2%	?	0%
Cc1cccc(NC(=O)CSc2nnc(NC(=O)CN3CCCCC3)s2)c1	nt	23%	nt	nt	nt	nt
CC(Sc1nc(Cl)nc2nc[nH]c12)C(=O)NCCc1c[nH]c2ccc(Cl)cc12 (stereo not drawn)	nt	-26%	nt	nt	nt	nt
CCN(Cc1nnc(-c2ccc(Br)s2)o1)C1CC1	nt	6%	nt	nt	nt	nt
CCCCCCC(=O)N(O)C1CC(=O)N(c2ccc(Cl)cc2)C1=O (stereo not drawn)	6	1.3µM*	0	-5%	-29%	0%
COC(=O)C1=C(C)N(Cc2ccc(Br)cc2)C(=S)NC1c1cccc(F)c1 (stereo not drawn)	nt	35µM*	nt	nt	nt	nt
SMILES	TRPML1 inh	12-LOX inh	TRPML1 agonist	Vif-APOBEC3G blk	Vif-APOBEC3F blk	GRP78 ERSR act
S=C(NCCSc1ccc(Cl)cc1)NCCc1ccccc1	nt	40µM*	nt	nt	nt	nt
CCSc1nc(=O)c2c(n1C)NC(=O)CC2c1ccc(C)cc1C (stereo not drawn)	nt	-13%	nt	nt	nt	nt
COc1ccc(C(=O)Nc2oc3ccccc3c(=O)c2-c2ccc(C)cc2)cc1OC	nt	-10%	nt	nt	nt	nt
O=C(NC1CCOC2(CCOCC2)C1)c1cn(CCN2CCNCC2)nn1 (stereo not drawn)	nt	22µM*	nt	nt	nt	nt
CN(CCO)c1nc2c(c(=O)[nH]c(=O)n2C)n1Cc1ccccc1Cl	nt	30%	nt	nt	nt	nt
O=C1[C@H]2[C@@H](c3ccccc3)N[C@]3(CCCN(Cc4ccc(Cl)cc4)C3=O)[C@H]2C(=O)N1Cc1ccccc1	14	7.9µM*	1	-6%	-11%	-2%
O=C(CN1CCN(Cc2ccc3c(c2)OCO3)CC1)N1c2ccccc2Sc2ccccc21	nt	0.79µM*	nt	nt	nt	-5%
CN(CC(=O)NC(=O)NC1CCCC1)Cc1ccc(C(=O)NCC(F)(F)F)cc1	nt	4%	nt	nt	nt	nt
COc1ccc(-c2nc3cnccn3c2NCCC(=O)Nc2ccc(C)cc2C)cc1	nt	-1%	nt	nt	nt	nt
CCCCNC(=O)Cc1csc2nc(C)c(-c3cc(C)n(-c4cccc(Cl)c4)n3)c(=O)n12	nt	40µM*	nt	nt	nt	nt
Cc1cc(C(=O)OCC(=O)Nc2ccccc2C(C)C)c2ccccc2n1	nt	12%	nt	nt	nt	nt
Cc1ccc(NNC(N)=S)cc1Cl	7	28µM*	0	-3%	-10%	0%
O=C(Cc1ccc(Cl)cc1)N1CCC2(CC1)NC(=O)N(c1ccc(F)cc1)N2	nt	2.5µM*	nt	nt	nt	nt
CC(C)NC(=S)N/N=C/c1sc(N2CCCCC2)nc1-c1cccs1	4	35µM*	1	?	11µM*	5%
O=C1C2CC=C(Cl)CC2C(=O)N1CCc1c[nH]c2ccccc12 (stereo not drawn)	-19	-16%	0	1%	-7%	0%
O=C(COC(=O)c1ccc(O)cc1O)c1ccc(Cl)cc1	22	45µM*	1	-2%	0%	2%
S=c1[nH]nc(-c2ccc(Cl)cc2Cl)n1-c1ccc(Cl)cc1	-2	13µM*	0	-2%	-3%	-3%
CC(/C=C/c1ccc(N(C)C)cc1)=N\N=C(/N)SC1CC(=O)N(c2ccc(C(=O)O)cc2)C1=O (stereo not drawn)	-10	?	1	-15%	25µM*	-4%
CCOC(=O)C1=C(C)N=c2s/c(=C/c3ccc(OCC(=O)O)c(OC)c3)c(=O)n2C1c1ccc(Cl)cc1 (stereo not drawn)	-20	25µM*	6	-4%	?	-3%
Cc1ccc(NS(=O)(=O)c2cc([N+](=O)[O-])ccc2N/N=C/c2ccc(N(c3ccccc3)c3ccccc3)cc2)c(C)c1	nt	39%	nt	nt	nt	nt
CC(C)c1nc2sc3c(=O)[nH]c(=S)[nH]c3c2c2c1CCCC2	-17	25µM*	0	-1%	-7%	0%
Cc1ccc(/C=C/C(=O)c2ccccc2)o1	nt	14µM*	nt	nt	nt	nt
Cc1ccc(S(=O)(=O)SC/C=C/CSS(=O)(=O)c2ccc(C)cc2)cc1	2	0.71µM*	1	-7%	10%	-7%
COc1ccc(-c2cc3ccc(OC(C)=O)cc3oc2=O)cc1OC	nt	-11%	nt	nt	nt	nt
N#Cc1nc(-c2ccco2)oc1N1CCN(CC(=O)N2CCCCC2)CC1	nt	0%	nt	nt	nt	nt
